Assay outcomes (PubChem)
A selection: hits, their analogues and other compounds. The true share with any hit is near 18%.
TDP1 cell CPT: qHTS for Inhibitors of human tyrosyl-DNA phosphodiesterase 1 (TDP1): qHTS in cells in presence of CPT; 420,000 compounds, 12% hits; chicken DT40 Tdp1-/-;hTDP1 cells + 20 nM CPT, ATP luminescence, 48 h; Potency, µM (doses to about 46.2 µM), without a hit: at the top dose activity change, negative = growth inhibition, actives largely listed as inhibitors; also: potency is read from the fitted curve at half-maximal effect; nearly all actives have a fitted effect of over 55% in size
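Chicken DT40 Tdp1-/- cells stably complemented with human TDP1 were seeded at 400 cells/well in medium containing 20 nM camptothecin, exposed to pin-transferred compounds, and grown at 37 °C for at least 48 hr. Viability was read as ATP luminescence.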
DT40 TDP1 no CPT: qHTS for Inhibitors of human tyrosyl-DNA phosphodiesterase 1 (TDP1): qHTS in cells in absence of CPT; DT40 Tdp1-/- hTDP1 cells, no CPT, ATP luminescence, 48 h; Potency, µM (highest dose often 46.2 µM), inactives show top-dose activity change, negative = growth inhibition, actives largely listed as inhibitors; 420,000 compounds, 15% hits; AID 686978, 2013; also: potency is read from the fitted curve at half-maximal effect; nearly all actives have a fitted effect of over 55% in size
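Readout: luminescence from CellTiter-Glo after 30 min in the dark at RT. Cells: DT40 Tdp1-/- with stable hTDP1, 400/well. Exposure: compounds alone, ≥48 hr, 37 °C.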
IL1B secr inh: qHTS for Inhibitors of Inflammasome Signaling: IL-1-beta AlphaLISA Primary Screen | THP-1 LPS/ATP IL-1B secretion, AlphaLISA, 16 h; hits give low values | activity change, % at 57.5 µM | 360,000 compounds, 4.7% hits | AID 743279, 2014; in the data active = activity change below about -50%; inconclusive = mostly about -30% to -49%
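Secreted IL-1B measured by AlphaLISA bead assay after 16 h compound exposure of THP-1 cells; compounds (final up to 57.5 uM) added 1 h before LPS (250 ng/mL) and ATP (1.25 mM) stimulation; lower signal means less secretion.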
Six1-Eya2 inh: qHTS Assay for Inhibitors of the Six1/Eya2 Interaction | activity change, % (test concentration not listed) | AlphaScreen GST-Six1/His-Eya2 binding, biochemical; hits give low values | 360,000 compounds, 0.56% hits; in the data active = activity change below about -65%; inconclusive = mostly about -30% to -63%
Target sequence (O00167 whole entry, looked up): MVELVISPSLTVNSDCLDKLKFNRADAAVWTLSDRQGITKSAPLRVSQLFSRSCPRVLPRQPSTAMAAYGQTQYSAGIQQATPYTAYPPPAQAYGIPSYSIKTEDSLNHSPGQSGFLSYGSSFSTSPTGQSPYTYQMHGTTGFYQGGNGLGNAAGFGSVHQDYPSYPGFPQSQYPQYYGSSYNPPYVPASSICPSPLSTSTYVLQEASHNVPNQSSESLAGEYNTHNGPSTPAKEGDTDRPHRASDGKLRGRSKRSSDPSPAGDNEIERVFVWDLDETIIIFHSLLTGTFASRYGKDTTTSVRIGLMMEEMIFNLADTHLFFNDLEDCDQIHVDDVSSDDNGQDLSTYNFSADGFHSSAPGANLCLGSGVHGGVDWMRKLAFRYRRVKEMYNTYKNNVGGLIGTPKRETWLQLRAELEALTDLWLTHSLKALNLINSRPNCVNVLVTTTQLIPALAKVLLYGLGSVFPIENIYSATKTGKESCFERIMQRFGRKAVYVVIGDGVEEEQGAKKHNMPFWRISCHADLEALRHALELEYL
Target sequence (Q15475 whole entry, looked up): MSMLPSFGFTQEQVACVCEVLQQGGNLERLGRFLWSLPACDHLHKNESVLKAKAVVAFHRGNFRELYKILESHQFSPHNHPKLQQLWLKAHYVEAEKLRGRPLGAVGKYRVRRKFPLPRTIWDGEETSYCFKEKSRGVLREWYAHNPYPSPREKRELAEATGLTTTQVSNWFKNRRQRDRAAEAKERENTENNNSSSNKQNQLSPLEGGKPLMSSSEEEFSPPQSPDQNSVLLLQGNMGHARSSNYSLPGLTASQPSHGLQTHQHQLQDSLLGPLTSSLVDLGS
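Six1/Eya2 binding was read as AlphaScreen signal after compounds were pinned into GST-Six1 plus His-tagged Eya2 (5X stock 250/500 nM) in pH 8.0 Tris/NaCl/TCEP buffer, beads added, then incubated 1 h, 37 C, dark.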
TDP1 inh: qHTS Assay for Inhibitors of Tyrosyl-DNA Phosphodiesterase (TDP1). 350,000 compounds, 0.28% hits. Potency, µM (titrated, usually from 130 µM), without a hit: at the top dose activity change, negative = inhibition, hits mostly inhibitors. recombinant TDP1, AlphaScreen DNA substrate cleavage; also: potency is read from the fitted curve at half-maximal effect; nearly all actives have a fitted effect of over 40% in size
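Compounds were preincubated with Tdp1 (1 nM final) for 15 min at room temperature before substrate (15 nM final) started a 5 min reaction; beads (10 ug/ml final) were then added for 10 min before AlphaScreen detection.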
CtBP-E1A inh: qHTS Assay for Inhibitors of the CtBP/E1A Interaction. CtBP / adenovirus E1A interaction (AlphaScreen). AlphaScreen GST-E1A/His-CtBP binding, 1536-well; hits give low values. activity change, % (concentration not given with the values). 340,000 compounds, 0.49% hits; in the data active = activity change below about -65%; inconclusive = mostly about -30% to -63%
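Protein mix (5X: 125 nM each GST-E1A, His-CtBP) was incubated with pinned compound 2 h at 37 deg C in dark, in 50 mM Tris pH 8.0 buffer with 300 mM NaCl. Glutathione donor and nickel acceptor beads followed; AlphaScreen signal read after 1 h.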
An asterisk follows results filed as active; [ ] = dose if it differs, or a comment. Unless noted, calls follow the shape of the dose curve; as a rule, active = well fitted curve in the direction sought with a large enough effect; inconclusive = small, poorly fitted or top-dose-only effect, or another doubt; inactive = no such curve, though single readings can be large; an effect the other way counts as inactive or inconclusive. % is scaled to controls: 0 for no effect and ±100 for the full control effect.

Screening Cn1c(-c2ccc(-c3ccccc3)cc2)c[nH]c1=S returned TDP1 cell CPT 8.2µM*, DT40 TDP1 no CPT inconclusive, IL1B secr inh -26, Six1-Eya2 inh -15, TDP1 inh 14% and CtBP-E1A inh -4.
O=C(c1ccncc1)N1N=C(C2CCCCC2)CC1(O)C(F)(F)F (centres undefined) was read as TDP1 cell CPT 2.9µM*, DT40 TDP1 no CPT 4.6µM*, IL1B secr inh 41, Six1-Eya2 inh -3, TDP1 inh 1% and CtBP-E1A inh 4.
CC1(C)Cc2c(cnn2-c2ccc(F)cc2)C(NC(=O)CN2CCCCC2=O)C1 (centres undefined) was read as TDP1 cell CPT -15%, DT40 TDP1 no CPT 8%, IL1B secr inh -7, Six1-Eya2 inh -5, TDP1 inh 9% and CtBP-E1A inh -20.
Screening CCc1ccc([C@@H]2CC(=O)[C@@H]3CN(S(=O)(=O)c4ccc(Cl)cc4)[C@H](c4ccc(C)cc4)C[C@@H]3N2S(=O)(=O)c2ccc(C)cc2)cc1 returned TDP1 cell CPT -5%, DT40 TDP1 no CPT -14%, IL1B secr inh 34, Six1-Eya2 inh 0 and CtBP-E1A inh -7.
For C=CC(C)(C)c1c(O)c(CC=C(C)C)c(O)c2c(=O)c3ccc(O)c(O)c3oc12 the results were TDP1 cell CPT 16µM*, DT40 TDP1 no CPT 18µM*, IL1B secr inh 83, Six1-Eya2 inh -12 and CtBP-E1A inh 0.
Screening COc1cccc(CNC(=O)Cn2c(SCC(=O)Nc3ccc(C)c(C)c3)nc3ccccc32)c1 returned TDP1 cell CPT inconclusive, DT40 TDP1 no CPT inconclusive and TDP1 inh 4%.
For COc1ccc(-c2c(Sc3ccccc3)c3cc(-c4ccc5c(c4)OCO5)ccc3n2C)cc1 the results were TDP1 cell CPT -10%, DT40 TDP1 no CPT inconclusive, IL1B secr inh 33, Six1-Eya2 inh -7 and CtBP-E1A inh 1.
COc1ccc(-c2nn(-c3ccccc3)cc2/C=N/O)cc1OC was read as TDP1 cell CPT inconclusive, DT40 TDP1 no CPT 26µM*, IL1B secr inh -11 and Six1-Eya2 inh -7.
COc1ccccc1NC(=S)N(C(C)C)C(C)c1ccccn1 (centres undefined) was read as TDP1 cell CPT inconclusive, DT40 TDP1 no CPT inconclusive, IL1B secr inh -5, Six1-Eya2 inh 6, TDP1 inh 0% and CtBP-E1A inh 12.
O=C(CCNC(=O)C1CCN(S(=O)(=O)c2ccccc2)CC1)NCCc1ccc(Cl)cc1 was read as TDP1 cell CPT -14%, DT40 TDP1 no CPT -8%, IL1B secr inh -9, Six1-Eya2 inh 0, TDP1 inh 1% and CtBP-E1A inh -1.
For CCOc1ccc(OCC)c(S(=O)(=O)N2CCCCC2C)c1 (centres undefined) the results were TDP1 cell CPT 23µM*, DT40 TDP1 no CPT inconclusive, IL1B secr inh 7, Six1-Eya2 inh 5, TDP1 inh 0% and CtBP-E1A inh -12.
`Cc1ccc(NC(=O)CNCC2CCCCC2)cc1S(=O)(=O)N(C)C` gave TDP1 cell CPT 16µM*, DT40 TDP1 no CPT inconclusive, IL1B secr inh -23, Six1-Eya2 inh 1 and TDP1 inh 0%.
`O=C1CN(C(=O)COC(=O)CCNS(=O)(=O)c2ccc(Cl)cc2)c2ccccc2N1` gave TDP1 cell CPT -9%, DT40 TDP1 no CPT -13%, IL1B secr inh -2, Six1-Eya2 inh 5 and CtBP-E1A inh 1.
For COc1ccc(N2CCN(S(=O)(=O)CCNC(=O)Cc3ccc(-c4ccccc4)cc3)CC2)cc1 the results were TDP1 cell CPT inconclusive, DT40 TDP1 no CPT inconclusive and TDP1 inh -1%.
O=S(=O)(c1ccccc1)N1CCC2(CCCN(c3ncccn3)C2)CC1 was read as TDP1 cell CPT -4% and DT40 TDP1 no CPT inconclusive.
Screening C/C(CC(=O)Nc1ccc(N(C)C)cc1)=N\NC(=O)c1ccccn1 returned TDP1 cell CPT inconclusive, DT40 TDP1 no CPT 15µM*, IL1B secr inh -15, Six1-Eya2 inh inconclusive, TDP1 inh 9% and CtBP-E1A inh inconclusive.
COc1ccc(C2=NOC(Cn3nc(-c4ccccc4)cc3C(=O)NCc3ccc(C)cc3)C2)cc1 (centres undefined) was read as TDP1 cell CPT -26%, DT40 TDP1 no CPT -14%, IL1B secr inh 0, Six1-Eya2 inh -2, TDP1 inh 0% and CtBP-E1A inh -1.
For COc1cccc(N2CCN(C(=O)c3cc4c(=O)n(Cc5cccs5)ccc4nc3C)CC2)c1 the results were TDP1 cell CPT 23µM*, DT40 TDP1 no CPT inconclusive and TDP1 inh 2%.
Screening COC(=O)c1ccc(/C=C2/SC(=S)N(CCCC(=O)Nc3ccc(O)cc3)C2=O)cc1 returned TDP1 cell CPT inconclusive, DT40 TDP1 no CPT 13µM*, IL1B secr inh inconclusive, Six1-Eya2 inh -2, TDP1 inh 3% and CtBP-E1A inh -16.
O=C(Nc1cc(C(F)(F)F)ccc1-n1cncn1)C1CC1 was read as TDP1 cell CPT 2%, DT40 TDP1 no CPT -12%, IL1B secr inh 7, Six1-Eya2 inh 5, TDP1 inh -1% and CtBP-E1A inh 4.
Screening CCOC(=O)N1CCN(C(=O)CCSc2ccc(C)cc2)CC1 returned TDP1 cell CPT 23µM*, DT40 TDP1 no CPT 23µM*, IL1B secr inh -5, Six1-Eya2 inh 0, TDP1 inh 5% and CtBP-E1A inh 1.
For CCOc1ccc(S(=O)(=O)N2Cc3ccccc3CC2C(=O)O)cc1 (centres undefined) the results were TDP1 cell CPT -5%, DT40 TDP1 no CPT 23%, IL1B secr inh -1, Six1-Eya2 inh 18, TDP1 inh -1% and CtBP-E1A inh 12.
COc1cc2nc(N(CCCN(C)C)C(=O)c3ccc(S(=O)(=O)N4CCc5ccccc5C4)cc3)sc2cc1OC was read as TDP1 cell CPT inconclusive, DT40 TDP1 no CPT inconclusive, IL1B secr inh -96*, Six1-Eya2 inh -25 and CtBP-E1A inh -12.
